# Source: PubChem BioAssay (several laboratories)
# CYP2C9 activ: activators of human CYP2C9 | AID 1024 | activation factor at 5 µM | 96,000 compounds, 1.4% hits | P11712 | recombinant CYP2C9, luciferin-H conversion, luminescence; active compounds read high; factor 1 = untreated enzyme, 0 = blocked;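 active = activation factor of 2 or more for CYP2C9 at a 5 µM dose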;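 note: 0 = sulfaphenazole-blocked wells and 1 = vehicle-only wells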
# Target sequence (P11712 whole entry, looked up): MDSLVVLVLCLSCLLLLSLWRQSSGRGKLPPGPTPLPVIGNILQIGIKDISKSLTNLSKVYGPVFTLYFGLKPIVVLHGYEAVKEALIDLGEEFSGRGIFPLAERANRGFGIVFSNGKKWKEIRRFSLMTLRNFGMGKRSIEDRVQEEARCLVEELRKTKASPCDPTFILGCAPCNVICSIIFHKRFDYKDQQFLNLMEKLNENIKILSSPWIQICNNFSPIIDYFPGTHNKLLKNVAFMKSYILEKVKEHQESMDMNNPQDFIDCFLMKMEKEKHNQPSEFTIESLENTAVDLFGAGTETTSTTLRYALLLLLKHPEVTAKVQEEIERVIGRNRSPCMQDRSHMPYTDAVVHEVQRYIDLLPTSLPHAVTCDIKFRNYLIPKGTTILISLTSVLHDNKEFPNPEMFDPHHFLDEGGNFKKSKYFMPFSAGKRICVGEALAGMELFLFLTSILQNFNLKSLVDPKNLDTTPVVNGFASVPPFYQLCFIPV
# Cav32 inh: human Cav3.2 channel inhibition, primary screen; O95180; Cav3.2-expressing cells, Fluo-4 calcium fluorescence FDSS; active compounds read low; B-score at 10 µM; 100,000 compounds, 4% hits; AID 449739;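 active = single-dose well whose peak fluorescence ratio is a statistical outlier from its plate by either plate-standardised score or position-corrected B-score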
# CYP2C19 inh: blocks human cytochrome P450 2C19 | CYP2C19 Supersomes, luciferin-H EGE luminescence, 30 min | inhibition, % at 5 µM | 96,000 compounds, 21% hits | AID 778;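 active = CYP2C19 inhibition above a set limit at 5 µM in the primary screen, cut at about 50% in these data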;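 note: plate controls were negative control wells for no effect and 2.5 mM tranylcypromine positive control for full effect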
# CYP2C9 inhib: inhibitors of human CYP2C9. 96,000 compounds, 20% hits. P11712. CYP2C9 Supersomes, luciferin-H conversion, luminescence. inhibition, % at 5 µM;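 active = blocking of liver enzyme CYP2C9 beyond about 50% at 5 µM, limit read from the data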
# CYP2C19 act: activators of human cytochrome P450 2C19 | P33261 | recombinant CYP2C19, luciferin-H EGE luminescence; active compounds read high; 0 = fully inhibited enzyme, 1 = untreated enzyme | activation factor at 5 µM | 96,000 tested, under 10 active;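 active = activation factor of at least 2 at 5 µM in the primary screen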;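 note: 0 = wells with 2.5 mM tranylcypromine and 1 = vehicle-only wells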
# Numbers without * were called inactive; nt = not tested or not shown. Rows were chosen to be rich in hits. Some 27% of all compounds tested hit in one or more screens of this group.
SMILES,CYP2C9 activ,Cav32 inh,CYP2C19 inh,CYP2C9 inhib,CYP2C19 act
Cc1ccc(C)c(S(=O)(=O)NCc2ccncc2)c1,0.7,0.78,83*,30,0.2
COc1ccc(/C=C/C(O)=C2/C(=O)N(C)C3(C)CC2c2ccccc2O3)cc1 (stereo unspecified),0.9,-5*,12,13,0.9
Cn1c(=O)n(CCN2CCOCC2)c(=O)c2c1nc1n2CCCN1c1ccccc1,0.8,nt,11,24,0.9
Cc1ccc(S(=O)(=O)Nc2c(C)n(C)n(-c3ccccc3)c2=O)cc1C(=O)NCc1ccccn1,1,-0.11,-2,-1,1
Cc1ccc(OCCN2CCCCCC2)c(C)c1,0.8,-0.48,58*,15,0.4
CCOC(=O)N1CCC(NC(=O)c2cc3sccc3n2CC)CC1,1.1,-0.047,3,-15,1
CC(Oc1ccc(Cl)cc1Cl)C(=O)Nc1ccc(S(=O)(=O)Nc2cnc3ccccc3n2)cc1 (stereo unspecified),0,-2.3,14,100*,0.9
CCCc1nnc2n1N=C(c1ccc(-c3cc(Cl)ccc3Cl)o1)CS2,nt,0.027,nt,nt,nt
Cc1ccc(C)n1CCN1CCN(CC(=O)Nc2cc(C(F)(F)F)ccc2Cl)CC1,0.6,-1.5,16,45,0.8
Clc1ccc(-n2c(SC/C=C/c3ccccc3)nnc2-c2cccnc2)cc1,0.7,-0.25,56*,34,0.4
CCc1ccccc1NC(=O)CSc1nc2c(c(-c3ccco3)c1C#N)CCCC2,0.7,-0.52,88*,34,0.1
C=CCNC(=O)c1onc(CSc2ccc(Cl)cc2)c1C(=O)O,0.3,-0.00045,24,73*,0.8
COC(=O)c1scc(C)c1N/N=C(\C)c1cc(F)c(Cl)cc1F,1.1,-0.52,-17,-10,1.2
O=C1CSC(c2ccccn2)N1c1ccc(Cl)c(Cl)c1 (stereo unspecified),0.9,0.56,63*,9,0.4
CCOc1ccccc1OCCOc1ccccc1OC(C)C,0.9,-5.4*,56*,11,0.4
CCN(CC)C(=O)CSc1nnc(-c2ccccc2)n1-c1ccccc1,0.6,-0.034,45,39,0.6
Cc1ccc(/C=C/C(=O)c2cc(Br)ccc2OC(=O)c2ccco2)cc1,0.2,-0.76,83*,76*,0.2
COc1ccc(-c2nnn(CC(=O)N(CC(=O)NC3CCCC3)Cc3cccs3)n2)cc1OC,0.6,-0.53,28,36,0.7
C/C(=C\C(=O)C(F)(F)F)Nc1ccc(C(F)(F)F)cc1,1,0.32,4,2,1
O=C(Cc1cccs1)NCc1ccc2c(c1)OCO2,0.6,0.024,92*,38,0.1
Cc1cc(N2C(=O)C3C4C=CC(C4)C3C2=O)ccc1Br (stereo unspecified),0.8,0.71,73*,24,0.3
CCN(Cc1ccccc1)S(=O)(=O)c1ccc(S(=O)(=O)N(Cc2cccc(OC)c2)CC2CCCO2)cc1 (stereo unspecified),0.5,-6.7*,15,55*,0.8
COc1ccc(S(=O)(=O)N[C@@H](Cc2ccc(Cl)cc2)C(=O)N2CC[C@@]3(O)CCCC[C@H]3C2)cc1,0.7,-1.6,44,31,0.6
CSc1cccc(NC(=O)COc2ccccc2)c1,1.1,-3.2,45,-14,0.5
COc1ccc(OC)c(C(O)c2coc3ccc(O)c(CN4CCOCC4)c23)c1 (stereo unspecified),0.5,1.6,58*,54*,0.4
SMILES,CYP2C9 activ,Cav32 inh,CYP2C19 inh,CYP2C9 inhib,CYP2C19 act
Cc1cc(Oc2ccccc2)nc(-c2ccccc2)n1,0.8,-0.35,18,16,0.8
CCCOC(=O)CSC1=C(C#N)C(c2ccc3c(c2)OCO3)CC(=O)N1 (stereo unspecified),0,-0.077,92*,97*,0.1
COc1cc(C(=O)Oc2ccccc2N)cc(OC)c1OC,0.3,1.2,43,68*,0.6
COCCN(CCOC)C(=O)c1c[nH]c2ccc(S(=O)(=O)N(C)c3ccc(F)cc3)cc2c1=O,0.8,-0.22,-6,18,1.1
CCOc1cc(C)c(Cl)cc1S(=O)(=O)NCc1ccc2c(c1)OCO2,0.9,nt,99*,14,0
CC(=O)OCC1O[C@@H](O[C@@H]2C[C@H]3C(C)(C)[C@H](OC(C)=O)CC[C@]3(C)[C@H]3CC[C@]45C[C@]4(CC[C@H]5[C@@H](C)C[C@@H](O)[C@H](O)C(C)(C)O)[C@@]32C)[C@H](O)[C@@H](O)[C@@H]1O (stereo partly specified),nt,-0.11,nt,nt,nt
O=C(NC12CC3CC(CC(C3)C1)C2)N1CCN(S(=O)(=O)c2ccc(Cl)cc2)CC1,0.9,-7*,-4,5,1
O=C(NCc1ccccn1)C1CCC(=O)N1C1CCCCC1 (stereo unspecified),1.1,-0.021,-3,-12,1
